Screening data as filed in PubChem BioAssay.
Mac1 fbg enh: increases human CD11b/CD18 adhesion to fibrinogen; activation, % at 10 µM; K562 CD11b/CD18 adhesion to fibrinogen, ATPlite luminescence; P05107+P11215; 93,000 compounds, 0.07% hits;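 active = 10 µM primary screen giving 50% or more activity, confirmed by 40% or more on retest at that dose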
Mac1 fbg inh: CD11b/CD18-fibrinogen binding inhibition. P05107+P11215. K562 CD11b/CD18 adhesion to fibrinogen, ATPlite luminescence; Mn2+ added to activate the integrin. inhibition, % at 10 µM. 93,000 compounds, 0.54% hits. AID 1497;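 active = primary inhibition of 50% or more at 10 µM, then 40% or more on retest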
CYP2C9 activ: CYP2C9 (human) activation | activation factor at 5 µM | recombinant CYP2C9, luciferin-H conversion, luminescence; hits give high values; factor 1 = untreated enzyme, 0 = blocked | 96,000 compounds, 1.4% hits | P11712;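 active = activation factor of 2 or more for CYP2C9 at a 5 µM dose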
Target sequence (P11712 whole entry, looked up): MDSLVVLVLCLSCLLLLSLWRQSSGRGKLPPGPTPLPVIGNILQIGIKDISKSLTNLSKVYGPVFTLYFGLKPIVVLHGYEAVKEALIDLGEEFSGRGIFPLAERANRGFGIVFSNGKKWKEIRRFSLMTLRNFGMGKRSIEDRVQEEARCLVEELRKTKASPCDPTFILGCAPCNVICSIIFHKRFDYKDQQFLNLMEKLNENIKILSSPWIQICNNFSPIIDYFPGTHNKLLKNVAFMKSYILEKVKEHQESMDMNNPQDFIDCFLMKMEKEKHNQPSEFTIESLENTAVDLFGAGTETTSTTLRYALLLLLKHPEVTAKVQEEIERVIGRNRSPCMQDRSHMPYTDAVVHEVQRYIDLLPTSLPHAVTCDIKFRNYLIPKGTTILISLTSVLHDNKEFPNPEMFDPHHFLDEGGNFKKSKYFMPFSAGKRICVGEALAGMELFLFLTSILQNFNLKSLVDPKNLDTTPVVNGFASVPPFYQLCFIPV
CYP2C19 inhib: human CYP2C19 inhibition; CYP2C19 Supersomes, luciferin-H EGE luminescence, 30 min; inhibition, % at 5 µM; 96,000 compounds, 21% hits;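 active = CYP2C19 inhibition above a set limit at 5 µM in the primary screen, cut at about 50% in these data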
CYP2C19 activ: increases human CYP2C19 enzyme activity. AID 1025. activation factor at 5 µM. 96,000 tested, under 10 active. recombinant CYP2C19, luciferin-H EGE luminescence; hits give high values; 0 = fully inhibited enzyme, 1 = untreated enzyme;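 active = activation factor of at least 2 at 5 µM in the primary screen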
CYP2C9 inhib: blocks human cytochrome P450 2C9; CYP2C9 Supersomes, luciferin-H conversion, luminescence; 96,000 compounds, 20% hits; AID 777; inhibition, % at 5 µM;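 active = blocking of liver enzyme CYP2C9 beyond about 50% at 5 µM, limit read from the data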
Of the large screens only hits and unclear results are named; the others gave an inactive call. An excerpt weighted towards active compounds, which were near 28% of everything screened.

Cc1ccccc1CN1CCN(CC(=O)NCc2ccc3c(c2)OCO3)C1=O	CYP2C9 inhib 76.0
COc1ccc(NS(=O)(=O)c2cccc3nsnc23)cc1OC	CYP2C19 inhib 82
CC(=O)Nc1cc(C(F)(F)F)ccc1N1CCOCC1	none
COc1ccccc1C(=O)N1C(CC(=O)Nc2cc(Cl)ccc2C)C(=O)NC2CCCCC21 (stereo not drawn)	none
O=C(NCc1ccco1)C12CC3CC(C1)CC(C(=O)NCc1ccco1)(C3)C2	none
COc1ccc2occ(C(C)=O)c2c1	none
CCOC(=O)c1ccc(N2C(=O)C(O)=C(C(C)=O)C2c2ccccn2)cc1 (stereo not drawn)	CYP2C9 inhib 52
COc1cc2c(cc1OC)CN(Cc1cccs1)CC2	CYP2C19 inhib 66 (no result: Mac1 fbg enh, Mac1 fbg inh)
NC(=O)C1CCN(C(=O)OCc2ccccc2)CC1	none (no result: Mac1 fbg enh, Mac1 fbg inh)
Cn1c(Sc2ccc([N+](=O)[O-])cc2C(F)(F)F)nnc1-c1ccccc1	none
FCCCOc1ccc(/C=N/OCc2ccc(Cl)cc2)cc1	none
CCOC(=O)CSc1nnc(-c2ccc(OC)cc2)n1CC	none
C=CCn1c(-c2csc3ccccc23)n[nH]c1=S	CYP2C19 inhib 93.1, CYP2C9 inhib 78.2
CC(=O)N1CCN(S(=O)(=O)c2cccc(C(=O)NC3CCCc4ccccc43)c2)CC1 (stereo not drawn)	none (no result: Mac1 fbg enh, Mac1 fbg inh)
O=C(OCC(=O)N1CCN(C(=O)c2ccco2)CC1)c1ccccc1OCc1ccccc1	CYP2C19 inhib 63.7, CYP2C9 inhib 86.7
CCCCNc1c2c(nc3c(-c4ccccc4)c(C)nn13)CCC2	none
O=C(CN(Cc1ccc(F)cc1)C(=O)C1CSC(=O)C1)NC1CCCCC1 (stereo not drawn)	none (no result: Mac1 fbg enh, Mac1 fbg inh)
CC(=O)c1cc2c(cc1NC(=O)CCNC(=O)c1ccccc1Cl)OCO2	CYP2C19 inhib 60, CYP2C9 inhib 74
COc1ccc(CCNS(=O)(=O)c2cccc(C(=O)O)c2)cc1OC	none
CC(NC(=O)COC(=O)Cc1ccsc1)C1CC2CCC1C2 (stereo not drawn)	CYP2C19 inhib 92
CC(=O)c1cccc(OCC(=O)c2cc(C)n(-c3cc(C)on3)c2C)c1	CYP2C19 inhib 86.4, CYP2C9 inhib 78.5
Cc1ccc2c(CC(=O)OC(C)C(=O)NCc3ccc4c(c3)OCO4)coc2c1 (stereo not drawn)	CYP2C19 inhib 53, CYP2C9 inhib 94
Cc1ccc([N+](=O)[O-])cc1NC(=S)NC(=O)CC(C)(C)C	CYP2C9 inhib 85
COCCN(CCOC)Cc1c(C)[nH]c2c(C)c(C)ccc2c1=O	none
CCOC(=O)c1c(C=O)c(C)n(Cc2ccccc2)c1C	CYP2C9 inhib 70
CCCn1nc(C(=O)NC2CCCc3ccccc32)c2ccccc2c1=O (stereo not drawn)	none (no result: CYP2C9 activ, CYP2C19 inhib, CYP2C19 activ, CYP2C9 inhib)
Cc1ccc(C(=O)COC(=O)c2n[nH]c(=O)c3ccccc23)cc1	none
O=C(NCC(c1cccs1)N1CCOCC1)c1ccccc1NS(=O)(=O)c1ccc(Cl)cc1 (stereo not drawn)	Mac1 fbg inh 79 (no result: CYP2C9 activ, CYP2C19 inhib, CYP2C19 activ, CYP2C9 inhib)
CC(C)COc1ccc(/C=C2/Sc3ccccc3C2=O)cc1	none (no result: Mac1 fbg enh, Mac1 fbg inh)
COc1ccc(CCNS(=O)(=O)c2ccc3c(c2)CC(C)N3C(C)=O)cc1OC (stereo not drawn)	none (no result: Mac1 fbg enh, Mac1 fbg inh)
CN1CCN(S(=O)(=O)c2ccc(Br)s2)CC1	none
Cc1cc2ccccc2n1CCNC(=O)Cc1ccccc1	CYP2C19 inhib 96, CYP2C9 inhib 81
COc1ccc(-c2coc3cc4oc(=O)cc(C)c4cc23)cc1F	CYP2C19 inhib 58
COc1ccc(N(Cc2ccco2)C(=O)c2ccccc2F)cc1OC	CYP2C19 inhib 71, CYP2C9 inhib 80
CC(C)(C)n1nnnc1CN1C2CCC1CC(NC(=O)Nc1ccccc1)C2 (stereo not drawn)	CYP2C9 inhib 53
Cc1cc(SCC(=O)NC(=O)NCc2ccco2)nc2c(C)cccc12	none
COc1ccc(C)cc1S(=O)(=O)N(C)CC(=O)NC1CC1	none
CCn1c(CNc2ccc(C(=O)O)cc2)nc2ccccc21	none
N#CC(C#N)=Cc1ccc(OC(=O)c2ccccn2)cc1	none (no result: CYP2C9 activ, CYP2C19 inhib, CYP2C19 activ, CYP2C9 inhib)
O=C1Nc2ccc(S(=O)(=O)NCc3ccccn3)c3cccc1c23	none
Cc1noc(C)c1CN1C(=O)NC2(CCCCCCC2)C1=O	CYP2C19 inhib 61
